# Measurements: PubChem BioAssay (NCI)
# About 83,000 compounds went through this panel and 20% of them were active in at least one assay; those are over-represented in the sample as a whole.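 Growth was measured after 48 h exposure to one concentration of compound in 96-well plates. Values under 10 count as active.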 Values without a mark were called inactive. Activity calls are given as the source filed them.
# Test system: KM12 colon
# Assay: NCI-60 one-dose screen, 48 h (100 = growth as untreated, 0 = no growth, -100 = all killed)
# Details: 10 µM unless noted
row,Compound,growth
1,CC1=C(C(=O)Nc2ccccc2)C(c2cccc3ccccc23)n2c(nc3ccccc32)N1 (configuration not stated),89.9%
2,COc1ccc(NC(=O)CSc2nnc(-c3ccc(-c4nc5ccccc5[nH]4)cc3)o2)cc1,30.5%
3,COc1cc2cc(C(=O)N3C[C@@H](CCl)c4c3cc(OC(=O)N(C)CCSSCCN3CCOCC3)c3ccccc43)[nH]c2c(OC)c1OC,-31.1% (active)
4,CC(=O)C[n+]1cccc2c3ccccc3ccc21,88.2%
5,CC[C@]12C=CCN3CC[C@]4(C(=C(C(=O)OC)C1)Nc1cc(OC)c([C@@H]5[C@H]6O[C@H]6[C@@]6(CC)CC(C(=O)OC)=C7Nc8cc(O)ccc8[C@@]78CCN5[C@@H]68)cc14)[C@@H]32,0.303% (active)
6,Cc1ccccc1Nc1nnc(-c2c[nH]c3ccccc23)o1,25%
7,COc1cncc(-c2ccc3ncnc(N4CCc5ccc(Cl)cc54)c3c2)c1,21.5%
8,Clc1ccc2c(NCCNC34CC5CC(CC(C5)C3)C4)ccnc2c1,-96.8% (active)
9,Cn1cc(-c2cc(N)n3nc(-c4c[nH]c5ccccc45)cc3n2)c2cc(Br)ccc21,-79.3% (active)
10,Cc1nn(-c2ccccc2)c2nc(C)n(CC(=O)N/N=C/c3cccc([N+](=O)[O-])c3)c(=O)c12,101%
11,Cc1ccc(S(=O)(=O)Nc2ccc(-c3ccc4c(c3)NC(=O)/C4=C\c3ccc[nH]3)cc2)cc1,67.1%
12,O=C1c2cccc3c(N4CCN(c5ccccc5)CC4)ccc(c23)C(=O)N1c1cccc(-c2nn(-c3ccccc3)cc2-c2nc3ccccc3s2)c1,104%
13,COc1ccc(-c2cc(-c3cc(C(C)C)c(O)cc3C)nn2-c2ccc(S(N)(=O)=O)cc2)cc1,2.28% (active)
14,Clc1ccc(-c2nc3c4c(-c5ccccc5)c(-c5ccccc5)n(Cc5ccccc5)c4ncn3n2)cc1,9.06% (active)
15,Cc1ccc(-c2cc(C(=O)N=Nc3c(O)[nH]c4ccc(F)cc34)c3ccccc3n2)cc1,51.2%
16,COc1ccc(/C=C/c2nc3ccccc3n3c(-c4cccc([N+](=O)[O-])c4)nnc23)cc1,-67.3% (active)

row,Compound,growth
1,O=C(c1ccc(O)cc1)C1[C@H](c2ccc(Cl)cc2)[C@@H](c2ccccc2)NC12C(=O)Nc1ccccc12 (some centres not stated),-13.7% (active)
2,N#C/C(=C1/C(=O)Nc2ccccc21)c1nnc(NC(=O)c2ccc(-n3c(=O)[nH]c4ccccc4c3=O)cc2)s1,21.4%
3,CN(C(=O)CN1C(=O)/C(=C/c2ccco2)SC1=S)C1CCS(=O)(=O)C1 (configuration not stated),107%
4,COc1c2c(cc3c1C(CCc1ccccc1)N(C)CC3)OCO2 (configuration not stated),-28.3% (active)
5,COc1cc(C2CC(c3ccc(F)cc3)=Nc3c(N)nc(N)nc3N2)ccc1Oc1nc(Nc2ccc(F)cc2)nc(N(C)C)n1 (configuration not stated),44.9%
6,CC(C)C[C@H](NC(=O)CNC(=O)C[C@H]1O[C@@H]2OC3(C)CC[C@H]4[C@H](C)CC[C@@H]([C@H]1C)[C@@]24O3)B(O)O,-24.4% (active)
7,Cc1[nH]nc2ccc3nc(-c4cnn(CCO)c4)c4c(c3c12)CCCC4,18.8%
8,CCCN(CCC)S(=O)(=O)c1ccc(C(=O)O)cc1.CCCN(CCC)S(=O)(=O)c1ccc(C(=O)O)cc1.[Cl][Pt+2][Cl].[NH2-].[NH2-],17.8%
9,COc1ccc(N=Nc2c(N)nn3c(-c4ccc5c(c4)C=S=C5)ccnc23)cc1,42.5%
10,O=C(NNC(=O)c1ccc(OCc2nc3ccc(Cl)cc3[nH]2)cc1)Nc1ccc(Cl)c(Cl)c1,33.8%
11,Cc1nc(Nc2ccccn2)sc1C1=NNC(c2ccccc2F)C1 (configuration not stated),23.4%
12,COc1ccc(-c2nc3ccccc3n2CC(=O)N=Nc2c(O)[nH]c3ccc(Br)cc23)cc1,71.1%
13,CC[C@]12C=CCN3CC[C@@]4(c5ccc(OC)cc5N(C)[C@H]4[C@@](O)(C(=O)OC)[C@@H]1OC(=O)CCC[P+](c1ccc(OC)cc1)(c1ccc(OC)cc1)c1ccc(OC)cc1)[C@@H]32,-65.3% (active)
14,COc1ccc(-c2cc(C(=O)N=Nc3c(O)[nH]c4ccc(Cl)cc34)c3ccccc3n2)cc1OC,101%
15,Fc1ccc(Nc2nnc(-c3c[nH]c4ccccc34)o2)cc1,64.4%
16,O=C(NN1C(=O)/C(=C/C=C/c2ccc([N+](=O)[O-])o2)SC1=S)c1ccc(O)cc1,-95.2% (active)
